High-throughput results: PubChem, National Center for Advancing Translational Sciences (NCATS)
IMPase Li cell – qHTS Assay for Identifying the Cell-Membrane Permeable IMPase Inhibitors: Potentiation with Lithium; CHO-M1 cells, IP1 TR-FRET (IP-One), carbachol + lithium; Potency, µM (highest dose often 59.4 µM), actives largely listed as inhibitors; 0.35% of 210,000 active;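 note: IP1 builds up when IMPase is blocked and the TR-FRET signal falls; nearly all actives have a fitted effect of over 50% in size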
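Test compounds were applied to CHO-M1 cells previously cultured for 16–30 h at 2000 per well. A small lithium amount accompanied them; after 30 min at 37C, IP1 was quantified by TR-FRET.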
JMJD2E inh – qHTS Assay for Inhibitors of Human Jumonji Domain Containing 2E (JMJD2E); JMJD2E catalytic domain, FDH-coupled NADH fluorescence (FDH is formaldehyde dehydrogenase); Potency, µM (series often up to 57.1 µM), hits mostly inhibitors; 1.6% of 230,000 active; AID 2147, 2009; active = well fitted inhibition curve with a large enough effect, not every such curve was filed as active; inconclusive = small, poorly fitted or top-dose-only effect, or another doubt; inactive = no such curve, though single readings can be large or run the other way; note: nearly all actives have a fitted effect of over 50% in size
Target sequence (B2RXH2 1-337 limits assumed): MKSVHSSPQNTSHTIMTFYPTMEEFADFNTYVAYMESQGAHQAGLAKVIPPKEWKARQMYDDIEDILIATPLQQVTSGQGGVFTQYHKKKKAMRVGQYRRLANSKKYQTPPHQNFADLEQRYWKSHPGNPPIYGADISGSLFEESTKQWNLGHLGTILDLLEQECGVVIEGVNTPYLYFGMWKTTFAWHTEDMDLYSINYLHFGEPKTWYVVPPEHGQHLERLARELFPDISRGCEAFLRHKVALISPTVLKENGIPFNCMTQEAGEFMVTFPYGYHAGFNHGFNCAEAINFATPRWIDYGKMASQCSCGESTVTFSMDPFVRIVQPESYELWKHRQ
Epigenetic reg – Quantitative High-Throughput Screen for Regulators of Epigenetic Control | 0.2% of 280,000 active | murine LDR cells, GFP reporter derepression, 30 h | Potency, µM (doses to about 53.9 µM), actives largely listed as activators; note: nearly all actives have a fitted effect of over 60% in size
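Murine LDR cells carrying a silenced, genomically integrated CMV-driven GFP reporter were exposed to compound for 30 hours at 37 C. After PBS washes, GFP-positive cells (20–120 um objects) were counted by laser-scanning microplate cytometry.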
KAT2A inh – qHTS Assay for Inhibitors of GCN5L2. GCN5L2 HAT assay, ThioGlo1 CoA-SH fluorescence. Potency, µM (titrated, usually from 58.9 µM), hits mostly inhibitors. 0.21% of 390,000 active
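GCN5L2 (20nM final) in 50mM HEPES, 0.1mM EDTA pH 7.5, 0.01% Tween-20 was preincubated 15 min at room temperature with compound, then given ThioGlo1 (50uM), H3(1-25) peptide (75uM) and acetyl-CoA (70uM); CoA-thiol fluorescence (Ex340/Em540) was read at 0 and 20 min.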
Sfp inh – qHTS Assay for Inhibitors of Bacillus subtilis Sfp phosphopantetheinyl transferase (PPTase) | Biochemical Sfp PPTase activity, qHTS | 3.5% of 310,000 active | Potency, µM, actives largely listed as inhibitors;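 note: the enzyme is Sfp with the accession as filed and its product quenches rhodamine fluorescence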
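After 15 min at room temperature with compound, 15 nM Sfp received 5 uM rhodamine-CoA plus 12.5 uM BHQ-2-ybbR (50 mM Hepes pH 7.6, 10 mM MgCl2). Rate came from the fluorescence difference over 30 min, ex 525/em 598 nm.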
NPSR antagonist – qHTS Assay for Antagonists of the Neuropeptide S Receptor: cAMP Signal Transduction; Q6W5P4; CHO-NPSR cells, cAMP TR-FRET, antagonist mode; Potency, µM (titrated, usually from 38.3 µM), hits mostly inhibitors; 1% of 220,000 active; AID 1461, 2008; note: nearly all actives have a fitted effect of over 50% in size
Target sequence (Q6W5P4 whole entry, looked up): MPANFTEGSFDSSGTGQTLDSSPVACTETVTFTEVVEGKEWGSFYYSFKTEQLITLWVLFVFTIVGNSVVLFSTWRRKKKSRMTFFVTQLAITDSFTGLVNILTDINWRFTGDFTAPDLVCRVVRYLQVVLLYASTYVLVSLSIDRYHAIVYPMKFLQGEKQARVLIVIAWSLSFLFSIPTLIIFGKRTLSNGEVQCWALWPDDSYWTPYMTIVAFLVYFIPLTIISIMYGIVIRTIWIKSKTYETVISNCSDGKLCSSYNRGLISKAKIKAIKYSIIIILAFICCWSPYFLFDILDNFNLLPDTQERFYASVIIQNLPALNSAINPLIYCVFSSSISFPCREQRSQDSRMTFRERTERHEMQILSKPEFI
Hits are given with their value; - = inactive; ? = inconclusive; . = no result given; ! = not confirmed by another sample; [ ] = remark or other dose. The list is not random: actives were taken first. Their share in the collection is about 3.6%. Unless noted, calls come from the whole dose curve; as a rule, active = well fitted curve in the direction sought with a large enough effect; inconclusive = small, poorly fitted or top-dose-only effect, or another doubt; inactive = no such curve, though single readings can be large; an effect the other way counts as inactive or inconclusive.

SMILES | IMPase Li cell | JMJD2E inh | Epigenetic reg | KAT2A inh | Sfp inh | NPSR antagonist
CCOc1cccc(/C=C/c2ccc3cccc(O)c3n2)c1O | . | . | . | - | 79µM | .
Clc1ccc(C2=NN(c3ccccc3)C(c3ccco3)C2)cc1 (stereo unspecified) | . | ? | - | - | 28µM | ?
Cc1nc(-c2ccccc2)sc1-c1ccc(SCC(=O)NCc2ccccc2Cl)nn1 | . | . | - | - | . | .
COc1ccc(C2=NO[C@@H]3C(=O)N(c4c(C)cccc4C)C(=O)[C@H]23)cc1OC | - | - | - | - | - | -
CCOC(=O)c1ccccc1NCN1C(=O)CSC1=O | - | ? | - | - | - | -
COc1cc2cc(CN(Cc3nnnn3Cc3ccco3)C3CCCCC3)c(=O)[nH]c2cc1OC | - | ? | - | - | 10µM | -
[C-]#[N+]/C(C#N)=C\c1cc(C(C)(C)C)c(O)c(C(C)(C)C)c1 | - | - | - | . | 45µM | .
CN1CCN(C(=S)Nc2ccc([N+](=O)[O-])cc2)CC1 | - | - | - | - | 89µM | -
O=C(CCn1c(=O)[nH]c2ccsc2c1=O)Nc1ccc(F)c(F)c1 | 10µM | - | - | - | - | -
c1ccc(OCc2nn3c(Cn4nnc5ccccc54)nnc3s2)cc1 | - | - | - | - | 12.6µM | -
O=C(NCCN1CCOCC1)c1cc(Cl)ccc1Cl | . | . | . | - | - | .
Cc1oc(-c2cccc(C(F)(F)F)c2)nc1CN1CCC[C@H]1CO | - | - | - | ? | - | -
COc1ccc(C2C(C(=O)c3ccc(C)o3)=C(O)C(=O)N2Cc2ccco2)cc1OC (stereo unspecified) | . | . | . | - | 45µM | .
CCCCCNCC(=O)Nc1cccc(C(=O)Nc2cccc(C(F)(F)F)c2)c1 | - | ? | - | - | 32µM | ?
C=CCC(C)(O)c1cccs1 (stereo unspecified) | - | - | - | . | - | .
CCOCCCn1c(SCC(=O)Nc2ccccc2)nc2ccccc2c1=O | . | . | . | - | - | .
Cc1ccc(N2N=C(c3ccc(F)cc3)CC2c2ccco2)cc1 (stereo unspecified) | - | ? | - | - | ? | ?
CCN1C(=O)[C@H]2[C@H]3[C@H](O)[C@H](O)C/C(=N/O[C@@H]4O[C@H](COC(C)=O)[C@@H](OC(C)=O)[C@H](OC(C)=O)[C@H]4OC(C)=O)[C@@H]3CC[C@@H]2C1=O | . | . | -[10.1 µM] | . | - | .
COc1cc(N/N=C/c2ccc(N(C)C)cc2)ncn1 | - | ? | - | - | - | -
Cc1c(N=C2NN=C(c3c[nH]c4ccccc34)CS2)c(=O)n(-c2ccccc2)n1C | . | ? | - | - | ? | -
CCn1nc(C)cc1-c1n[nH]c(=S)n1N | - | - | - | - | 45µM | -
O=C(/C=C/c1ccco1)NC(=S)Nc1nc(-c2ccc(Cl)cc2)cs1 | . | - | - | - | - | 3.2µM
COc1ccccc1CNC(=O)Cc1ccc(Br)cc1 | - | - | - | - | - | -
c1ccc2c(c1)OCC(c1nn3c(Cn4nnc5ccccc54)nnc3s1)O2 (stereo unspecified) | - | - | - | ? | 2.51µM | ?
C=C(C(=O)O)[C@@H]1CC[C@@]2(C)CCC[C@](C)(O)[C@@H]2C1 | - | - | - | . | - | .
SMILES | IMPase Li cell | JMJD2E inh | Epigenetic reg | KAT2A inh | Sfp inh | NPSR antagonist
COc1ccc(-c2csc(N(CCCN(C)C)C(=O)c3ccc(C)cc3)n2)cc1 | . | . | . | - | - | .
COc1ccc(NC(=S)NC(NC(=O)CCl)C(Cl)(Cl)Cl)c([N+](=O)[O-])c1 (stereo unspecified) | - | - | - | - | 25µM | -
Cc1nn(Cc2ccccc2)c(Cl)c1/C=C1\NC(=S)NC1=O | - | ? | ? | - | 40µM | -
CCCCC(=O)N(C)C | - | . | . | . | . | .
COC(=O)c1ccc(COc2ccc(/C=C(\C#N)c3nc4ccccc4[nH]3)cc2OC)o1 | - | 22.4µM | ? | - | - | -
Cn1c2ccccc2c(=O)c2c(=O)n(-c3ccc(F)cc3)c(-c3cccs3)nc21 | . | ? | - | - | - | -
CCCCCCN1C=CC(=C/C=C(\C#N)C(=O)OCC)C=C1 | - | - | 10µM | ? | - | -
C/C=C\C1=CCCC1Nc1ncnc2ccc(-c3c(C)noc3C)cc12 (stereo unspecified) | . | . | . | . | - | .
C[C@H](O)CN(C)C | . | . | . | - | - | .
Cc1cc(=O)[nH]c(-n2[nH]c(C)cc2=O)n1 | - | - | - | - | 22µM | -
COc1ccc(NC(=O)c2cccc(NC(=O)C(C)C)c2)c([N+](=O)[O-])c1 | - | - | - | - | - | -
COc1ccc(C(=O)NC(=S)Nc2nc(C)c(C(=O)N(C)C)s2)cc1 | - | - | - | - | 63.1µM | -
COc1ccc(-c2cc(C(F)(F)F)c(C#N)c(SCC(=O)Nc3ccccc3F)n2)cc1 | . | . | - | - | . | .
CN1CCc2c(cc(O)c(O)c2Cl)C(c2cccc(Cl)c2)C1 (stereo unspecified) | - | 14µM | - | . | . | -
Cn1ccnc1SCC(=O)Nc1sccc1C#N | - | - | - | - | 79µM | -
N[C@H](CCC(=O)NCC(=O)O)C(=O)O | - | - | - | - | - | .
COc1ccc(/C=C2\Sc3ccc(C(=O)NCC4CCCO4)cc3N(C)C2=O)cc1 (stereo unspecified) | . | . | . | - | 50µM | .
Oc1ccc(C23CC4CC(CC(C4)C2)C3)cc1O | . | . | . | - | 79µM | .
COc1cccc(/C=N/NC(=O)CSc2ccccc2C)c1O | - | 28µM | - | - | - | -
Cc1ccccc1CN1c2ccccc2-c2nc(SCC(=O)NCCc3ccccc3)ncc2S1(=O)=O | . | . | 22.4µM | - | . | .
CCOc1ccc(NC(=O)Cn2sc3nc(C)cc(C)c3c2=O)cc1 | . | ? | - | ? | 2.8µM | -
COCCCNC(=O)c1oc2c(c1C)-c1nn(Cc3cccc(Cl)c3)cc1CC2 | . | . | - | - | . | .
CCOC(=O)/C=c1\s/c(=C\c2ccccc2C)c(=O)n1CC(=O)NCc1ccc2c(c1)OCO2 | - | ? | ? | - | ? | -
COc1ccc(C(=O)c2oc3ccccc3c2N)cc1 | - | ? | - | - | 79.4µM | -
Cc1ccc(S(=O)(=O)N/N=C/c2ccc(O)cc2O)cc1[N+](=O)[O-] | . | - | - | - | 50.1µM | -
Cc1cc(Nc2cc(Cl)ccc2C)n2nc(-c3ccccc3)nc2n1 | . | . | 25µM | - | . | .
CCC1(C)Cc2nc3sc(C(=O)O)c(N)c3cc2CO1 (stereo unspecified) | - | ? | - | - | 28.2µM | -
Clc1ccc(Cl)c(-c2nn3c(COc4ccccc4)nnc3s2)c1 | - | - | - | - | 14.1µM | -
